# Laboratory results published in PubChem BioAssay (EPA / NIEHS).
# The source made the active and inactive calls. Rule for the calls: active = hit-call score of the fitted dose curve at least 0.9, where 1 is the maximum; inactive = score below 0.9.
# Read-out: Tumor necrosis factor receptor superfamily member 6 (Homo sapiens) (UniProt P25445)
# Assay: LTEA_HepaRG_FAS: Life Technologies and Expression Analysis (LTEA) Assay for Fas cell surface death receptor (FAS) using HepaRG (AID 2283447)
# Conditions: mRNA level, 48 h; actives raise or lower the signal
# Summary of the method: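 FAS transcript level was measured by TaqMan qRT-PCR against three housekeeping genes after 48 h chemical exposure. Cells were HepaRG, 0.5% DMSO vehicle, with a top concentration of 100 uM and half-log dilutions over eight points, in duplicate.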
# Sequence of Fatty acid synthase (Homo sapiens) (P49327 whole entry, looked up): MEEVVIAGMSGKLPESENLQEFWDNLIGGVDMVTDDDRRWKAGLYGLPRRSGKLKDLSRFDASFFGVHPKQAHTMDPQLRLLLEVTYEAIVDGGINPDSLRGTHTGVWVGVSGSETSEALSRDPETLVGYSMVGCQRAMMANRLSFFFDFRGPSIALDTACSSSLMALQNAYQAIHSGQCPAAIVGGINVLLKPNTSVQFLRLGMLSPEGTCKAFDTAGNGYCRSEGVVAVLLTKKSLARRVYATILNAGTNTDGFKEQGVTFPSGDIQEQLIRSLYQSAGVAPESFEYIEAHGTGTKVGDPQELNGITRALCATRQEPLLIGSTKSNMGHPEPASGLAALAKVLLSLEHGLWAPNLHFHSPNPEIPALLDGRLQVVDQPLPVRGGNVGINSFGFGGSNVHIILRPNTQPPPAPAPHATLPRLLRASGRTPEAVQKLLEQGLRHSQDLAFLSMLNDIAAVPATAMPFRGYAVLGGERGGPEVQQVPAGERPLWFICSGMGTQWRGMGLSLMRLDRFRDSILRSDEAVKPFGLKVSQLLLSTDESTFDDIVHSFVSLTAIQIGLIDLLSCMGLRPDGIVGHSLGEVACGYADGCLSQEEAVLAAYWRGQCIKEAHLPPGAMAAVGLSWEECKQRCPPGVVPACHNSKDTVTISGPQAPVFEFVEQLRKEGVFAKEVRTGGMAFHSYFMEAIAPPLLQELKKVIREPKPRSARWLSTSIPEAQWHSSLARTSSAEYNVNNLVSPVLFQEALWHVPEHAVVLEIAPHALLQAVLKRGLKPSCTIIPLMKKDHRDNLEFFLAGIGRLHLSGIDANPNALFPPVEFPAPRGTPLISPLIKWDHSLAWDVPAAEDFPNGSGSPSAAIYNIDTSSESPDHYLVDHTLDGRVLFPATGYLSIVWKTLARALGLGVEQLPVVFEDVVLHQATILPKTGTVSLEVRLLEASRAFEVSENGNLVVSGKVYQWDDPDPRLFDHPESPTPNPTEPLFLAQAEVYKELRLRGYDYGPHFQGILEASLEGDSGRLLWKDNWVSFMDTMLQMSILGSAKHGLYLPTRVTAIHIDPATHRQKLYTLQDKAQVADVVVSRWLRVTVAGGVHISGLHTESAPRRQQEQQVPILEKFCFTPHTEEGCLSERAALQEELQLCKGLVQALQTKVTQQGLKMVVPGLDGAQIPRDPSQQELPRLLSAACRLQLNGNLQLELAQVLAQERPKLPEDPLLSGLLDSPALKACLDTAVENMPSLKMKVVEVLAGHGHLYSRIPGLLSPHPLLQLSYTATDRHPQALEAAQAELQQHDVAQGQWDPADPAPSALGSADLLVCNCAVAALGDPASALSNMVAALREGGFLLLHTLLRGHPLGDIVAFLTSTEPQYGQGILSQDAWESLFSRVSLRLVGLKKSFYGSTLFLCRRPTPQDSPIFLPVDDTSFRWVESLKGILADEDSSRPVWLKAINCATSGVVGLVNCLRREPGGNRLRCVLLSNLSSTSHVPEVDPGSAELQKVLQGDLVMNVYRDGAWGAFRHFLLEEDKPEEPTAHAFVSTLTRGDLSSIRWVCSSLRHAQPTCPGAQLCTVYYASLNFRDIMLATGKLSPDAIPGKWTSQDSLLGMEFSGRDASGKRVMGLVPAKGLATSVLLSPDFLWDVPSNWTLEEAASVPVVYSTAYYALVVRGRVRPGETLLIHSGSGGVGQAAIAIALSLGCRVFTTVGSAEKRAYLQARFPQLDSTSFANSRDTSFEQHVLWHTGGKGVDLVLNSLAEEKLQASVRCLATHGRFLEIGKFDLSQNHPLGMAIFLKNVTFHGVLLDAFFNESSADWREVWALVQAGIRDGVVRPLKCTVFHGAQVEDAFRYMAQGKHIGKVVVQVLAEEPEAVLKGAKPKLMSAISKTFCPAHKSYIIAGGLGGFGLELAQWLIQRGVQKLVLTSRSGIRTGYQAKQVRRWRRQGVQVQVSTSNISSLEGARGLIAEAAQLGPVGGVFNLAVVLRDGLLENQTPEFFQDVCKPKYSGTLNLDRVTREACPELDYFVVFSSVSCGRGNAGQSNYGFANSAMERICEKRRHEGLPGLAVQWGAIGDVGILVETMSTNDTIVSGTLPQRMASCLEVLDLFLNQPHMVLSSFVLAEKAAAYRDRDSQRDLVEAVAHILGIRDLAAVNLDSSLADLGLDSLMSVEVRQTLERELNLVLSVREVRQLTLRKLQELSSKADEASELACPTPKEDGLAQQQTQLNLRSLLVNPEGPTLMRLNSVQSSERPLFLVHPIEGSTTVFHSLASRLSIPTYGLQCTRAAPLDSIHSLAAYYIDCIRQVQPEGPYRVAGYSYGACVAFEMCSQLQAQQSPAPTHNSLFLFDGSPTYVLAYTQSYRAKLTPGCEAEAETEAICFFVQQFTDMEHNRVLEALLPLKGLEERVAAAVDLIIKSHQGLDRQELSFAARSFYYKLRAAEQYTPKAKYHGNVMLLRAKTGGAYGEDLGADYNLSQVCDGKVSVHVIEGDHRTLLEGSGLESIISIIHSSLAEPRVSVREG
SMILES,outcome,AC50
CC1=C2C[C@H]3[C@@H](CC=C4C[C@@H](O)CC[C@@]43C)[C@@H]2CC[C@]12O[C@@H]1C[C@H](C)CN[C@H]1[C@H]2C,inactive,–
CC#Cc1cc(C)nc(Nc2ccccc2)n1,inactive,–
CCC(C)(c1ccc(O)cc1)c1ccc(O)cc1,inactive,–
Cc1ccccc1CO[C@@H]1C[C@@]2(C(C)C)CC[C@]1(C)O2,inactive,–
CCC(=O)O[C@H]1CC[C@H]2[C@@H]3CCC4=CC(=O)CC[C@]4(C)[C@H]3CC[C@]12C,inactive,–
Oc1ccc(Cl)cc1Cl,inactive,–
CCCCCCCCCc1ccc(O)cc1,inactive,–
ClC(Cl)=C(c1ccc(Cl)cc1)c1ccc(Cl)cc1,inactive,–
O=S(=O)(O)C(F)(F)C(F)(F)C(F)(F)C(F)(F)C(F)(F)C(F)(F)F,inactive,–
Cc1cc(O)ccc1Cl,inactive,–
O=C(O)C(F)(F)C(F)(F)C(F)(F)C(F)(F)C(F)(F)C(F)(F)C(F)(F)C(F)(F)F,–,69.2 µM (active)
COS(=O)(=O)OC,inactive,–
N#Cc1ccc(N(CC(N)=O)CC(F)(F)F)cc1C(F)(F)F,inactive,–
CCC(C)(CC)c1cc(NC(=O)c2c(OC)cccc2OC)on1,inactive,–
O=C(N[C@H]1CN2CCC1CC2)c1cc2ccoc2cn1,inactive,–
C1CC2OC2CC1C1CO1 (stereo unspecified),inactive,–

SMILES,outcome,AC50
O=S(=O)(O)C(F)(F)C(F)(F)C(F)(F)C(F)(F)F,inactive,–
O=NN(c1ccccc1)c1ccccc1,inactive,–
NS(=O)(=O)C(F)(F)C(F)(F)C(F)(F)C(F)(F)C(F)(F)C(F)(F)C(F)(F)C(F)(F)F,inactive,–
CC(c1ccc(O)cc1)(c1ccc(O)cc1)c1ccc(O)cc1,–,91.1 µM (active)
C=CC(N)=O,inactive,–
Cc1cc2c3c(c1)C(c1ccccc1)=N[C@@H](NC(=O)c1ccncc1)C(=O)N3CC2,inactive,–
CN(C)CCO,inactive,–
Nn1cnnc1,inactive,–
Cc1cc(-c2ccc(N)c(C)c2)ccc1N,inactive,–
O=C(NC(=O)c1c(F)cccc1F)Nc1cc(Cl)c(OC(F)(F)C(F)F)c(Cl)c1,inactive,–
CN(C)c1nc(=O)n(C2CCCCC2)c(=O)n1C,inactive,–
O=C(O)C(F)(F)C(F)(F)C(F)(F)C(F)(F)C(F)(F)C(F)(F)C(F)(F)C(F)(F)C(F)(F)F,–,89.3 µM (active)
c1cc2ccc3cccc4ccc(c1)c2c34,inactive,–
C=CC(=O)NCNC(=O)C=C,inactive,–
Clc1ccc(C(Cl)(Cl)Cl)cc1,inactive,–
O=C(NC(=O)c1cc(F)c(F)cc1Cl)Nc1cc(F)ccc1N1CCC(C(=O)O)CC1,inactive,–

# Read-out: Fatty acid synthase (Homo sapiens) (UniProt P49327)
# Assay: LTEA_HepaRG_FASN: Life Technologies and Expression Analysis (LTEA) Assay for Fatty Acid Synthase (FASN) using HepaRG (AID 2283448)
# Conditions: mRNA level, 48 h; actives raise or lower the signal
# Summary of the method: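 Differentiated human HepaRG cells were exposed for 48 h in serum-free induction medium to eight half-log concentrations up to 100 uM in 0.5% DMSO, in duplicate. FASN mRNA was quantified by TaqMan qRT-PCR, normalized to ACTB/GAPDH/POLR2A, and fitted bidirectionally against DMSO.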
SMILES,outcome,AC50
CC1=C2C[C@H]3[C@@H](CC=C4C[C@@H](O)CC[C@@]43C)[C@@H]2CC[C@]12O[C@@H]1C[C@H](C)CN[C@H]1[C@H]2C,inactive,–
CC#Cc1cc(C)nc(Nc2ccccc2)n1,–,1.83 µM (active)
CCC(C)(c1ccc(O)cc1)c1ccc(O)cc1,–,70.5 µM (active)
Oc1ccc(Cl)cc1Cl,inactive,–
CCCCCCCCCc1ccc(O)cc1,inactive,–
ClC(Cl)=C(c1ccc(Cl)cc1)c1ccc(Cl)cc1,–,50 µM (active)
O=S(=O)(O)C(F)(F)C(F)(F)C(F)(F)C(F)(F)C(F)(F)C(F)(F)F,inactive,–
Cc1cc(O)ccc1Cl,inactive,–
O=C(O)C(F)(F)C(F)(F)C(F)(F)C(F)(F)C(F)(F)C(F)(F)C(F)(F)C(F)(F)F,–,94.2 µM (active)
COS(=O)(=O)OC,inactive,–
N#Cc1ccc(N(CC(N)=O)CC(F)(F)F)cc1C(F)(F)F,inactive,–
CCC(C)(CC)c1cc(NC(=O)c2c(OC)cccc2OC)on1,–,33.8 µM (active)
O=C(N[C@H]1CN2CCC1CC2)c1cc2ccoc2cn1,inactive,–
C1CC2OC2CC1C1CO1 (stereo unspecified),inactive,–
O=S(=O)(O)C(F)(F)C(F)(F)C(F)(F)C(F)(F)F,inactive,–
O=NN(c1ccccc1)c1ccccc1,inactive,–
CC(c1ccc(O)cc1)(c1ccc(O)cc1)c1ccc(O)cc1,–,32.1 µM (active)
C=CC(N)=O,inactive,–
Nn1cnnc1,inactive,–
O=C(O)C(F)(F)C(F)(F)C(F)(F)C(F)(F)C(F)(F)C(F)(F)C(F)(F)C(F)(F)C(F)(F)F,–,31.1 µM (active)
C=CC(=O)NCNC(=O)C=C,inactive,–
Clc1ccc(C(Cl)(Cl)Cl)cc1,inactive,–

# Read-out: Cyclin D2 (CCND2), CCND2 (gene 894)
# Assay: LTEA_HepaRG_CCND2: Life Technologies and Expression Analysis (LTEA) Assay for Cyclin D2 (CCND2) using HepaRG (AID 2283449)
# Conditions: mRNA level, 48 h; actives raise or lower the signal
# Summary of the method: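 Read-out is CCND2 mRNA level measured by qRT-PCR in human HepaRG liver cells and normalised to three housekeeping genes. Chemicals were applied for 48 h at up to 100 uM, with gain or loss fitted relative to 0.5% DMSO.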
SMILES,outcome,AC50
CC1=C2C[C@H]3[C@@H](CC=C4C[C@@H](O)CC[C@@]43C)[C@@H]2CC[C@]12O[C@@H]1C[C@H](C)CN[C@H]1[C@H]2C,inactive,–
CC#Cc1cc(C)nc(Nc2ccccc2)n1,inactive,–
CCC(C)(c1ccc(O)cc1)c1ccc(O)cc1,inactive,–
Cc1ccccc1CO[C@@H]1C[C@@]2(C(C)C)CC[C@]1(C)O2,inactive,–
CCC(=O)O[C@H]1CC[C@H]2[C@@H]3CCC4=CC(=O)CC[C@]4(C)[C@H]3CC[C@]12C,inactive,–
Oc1ccc(Cl)cc1Cl,inactive,–
CCCCCCCCCc1ccc(O)cc1,inactive,–
ClC(Cl)=C(c1ccc(Cl)cc1)c1ccc(Cl)cc1,inactive,–
O=S(=O)(O)C(F)(F)C(F)(F)C(F)(F)C(F)(F)C(F)(F)C(F)(F)F,inactive,–
COS(=O)(=O)OC,inactive,–
N#Cc1ccc(N(CC(N)=O)CC(F)(F)F)cc1C(F)(F)F,inactive,–
CCC(C)(CC)c1cc(NC(=O)c2c(OC)cccc2OC)on1,inactive,–
O=C(N[C@H]1CN2CCC1CC2)c1cc2ccoc2cn1,inactive,–
O=S(=O)(O)C(F)(F)C(F)(F)C(F)(F)C(F)(F)F,inactive,–
O=NN(c1ccccc1)c1ccccc1,inactive,–
NS(=O)(=O)C(F)(F)C(F)(F)C(F)(F)C(F)(F)C(F)(F)C(F)(F)C(F)(F)C(F)(F)F,inactive,–
C=CC(N)=O,inactive,–
Cc1cc2c3c(c1)C(c1ccccc1)=N[C@@H](NC(=O)c1ccncc1)C(=O)N3CC2,inactive,–
CN(C)CCO,inactive,–
Nn1cnnc1,inactive,–
Cc1cc(-c2ccc(N)c(C)c2)ccc1N,inactive,–
O=C(NC(=O)c1c(F)cccc1F)Nc1cc(Cl)c(OC(F)(F)C(F)F)c(Cl)c1,inactive,–
CN(C)c1nc(=O)n(C2CCCCC2)c(=O)n1C,inactive,–
O=C(O)C(F)(F)C(F)(F)C(F)(F)C(F)(F)C(F)(F)C(F)(F)C(F)(F)C(F)(F)C(F)(F)F,inactive,–
c1cc2ccc3cccc4ccc(c1)c2c34,–,5 µM (active)
Clc1ccc(C(Cl)(Cl)Cl)cc1,inactive,–
O=C(NC(=O)c1cc(F)c(F)cc1Cl)Nc1cc(F)ccc1N1CCC(C(=O)O)CC1,inactive,–
